MBD2 DNA inh – inhibitors of MBD2 binding to methylated DNA, primary screen, biochemical, TR-FRET, DNA-binding domain, human; MBD2 binding to methylated oligonucleotide; 0.31% of 370,000 active; Methyl-CpG-binding domain protein 2 (Homo sapiens), Q9UBB5; inhibition, % at 4.4 µM; AID 686964, 2013; in the data active = inhibition above about 13%
PfG6PD inh – PfG6PD enzyme inhibitors, primary screen, biochemical, fluorescence intensity, uHTS | glucose-6-phosphate dehydrogenase-6-phosphogluconolactonase (Plasmodium falciparum 3D7) | PfGluPho enzyme, NADPH resazurin-diaphorase fluorescence | inhibition, % at 20 µM | 0.78% of 350,000 active | AID 504690, 2011;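 active = inhibition reaching at least a set limit at 20 µM in the primary screen, cut at about 59% in these data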
PfM18AAP inh-1 – PfM18AAP inhibitors, malaria aminopeptidase, primary screen, biochemical, QFRET, recombinant enzyme. M18 aspartyl aminopeptidase (Plasmodium falciparum 3D7). H-Glu-NHMec fluorogenic cleavage. inhibition, % at 7.35 µM. 1.2% of 290,000 active. AID 1822, 2009;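 active = inhibition above the campaign mean inhibition over all tested compounds plus 3 SD, cut at about 28% in these data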
UHRF1 MBD2 ctr – UHRF1 methylated DNA binding inhibitors, primary screen, counter-screen for MBD2 inhibitor project, biochemical, TR-FRET, human UHRF1, single concentration. UHRF1 binding to methylated oligo. 0.75% of 370,000 active. E3 ubiquitin-protein ligase UHRF1 (Homo sapiens), Q96T88. inhibition, % at 4.4 µM; in the data active = inhibition above about 21%;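 also: UHRF1 SRA domain binding a hemimethylated CpG hairpin DNA probe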
PRMT1 inh – PRMT1 methyltransferase inhibitors, primary screen, biochemical, fluorescence polarization; Protein arginine N-methyltransferase 1 (Homo sapiens), Q99873; recombinant PRMT1, activity-based probe fluorescence polarization; inhibition, % at 2.79 µM; 1.3% of 370,000 active;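 active = inhibition above about 21% made by adding two undisclosed values, limit read from the data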
Target sequence (Q99873 whole entry, looked up): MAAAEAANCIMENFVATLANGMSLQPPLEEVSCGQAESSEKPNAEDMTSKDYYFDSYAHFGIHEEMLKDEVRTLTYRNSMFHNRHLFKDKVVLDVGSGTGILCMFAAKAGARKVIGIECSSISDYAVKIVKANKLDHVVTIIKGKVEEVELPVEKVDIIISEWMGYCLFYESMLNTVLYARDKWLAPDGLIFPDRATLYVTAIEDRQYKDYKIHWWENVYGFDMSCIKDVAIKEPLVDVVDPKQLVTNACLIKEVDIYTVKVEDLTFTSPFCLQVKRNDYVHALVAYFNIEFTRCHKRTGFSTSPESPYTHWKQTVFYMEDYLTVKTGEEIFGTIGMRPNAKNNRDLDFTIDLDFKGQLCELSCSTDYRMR
PfM18AAP inh-2 – PfM18AAP inhibitors, malaria aminopeptidase, confirmation, biochemical, QFRET, recombinant enzyme, triplicate | shares compounds with PfM18AAP inh-1 | H-Glu-NHMec fluorogenic cleavage | inhibition, % at 7.35 µM | 28% of 2,400 active | AID 2170, 2009;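 active = mean inhibition over replicate wells above the hit cutoff set for the earlier primary screen, cut at about 29% in these data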
CTSL1 confirm – cathepsin L1 inhibitors, retest, confirmation, counter-screen for PFM18AAP inhibitor project, biochemical, QFRET, triplicate; AID 2178, 2009; shares compounds with PfM18AAP inh-1; 2,400 tested, under 10 active; inhibition, % at 5.96 µM; purified cathepsin L1, Z-Leu-Arg-MCA fluorescence;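 active = average inhibition across replicates above the hit cutoff set in the earlier primary screen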
Numbers stand for hits; - = inactive; . = no result given. In the library only some 3.3% were active in any assay of this set; here they are far more common.

SMILES	MBD2 DNA inh	PfG6PD inh	PfM18AAP inh-1	UHRF1 MBD2 ctr	PRMT1 inh	PfM18AAP inh-2	CTSL1 confirm
Oc1ccc(-c2nc3ccccc3s2)c(O)c1	-	-	-	-	-	.	.
O=C(OCC(=O)c1cccs1)c1ccccc1	-	-	-	-	-	.	.
Cc1ccc(C2NC(=O)c3[nH]nc(-c4ccccc4)c32)cc1 (stereo not drawn)	-	.	.	-	-	.	.
c1csc(-c2ccn[nH]2)c1	-	-	-	-	-	.	.
COC(=O)c1cnc(NNS(=O)(=O)c2ccc(Cl)cc2)nc1C(F)(F)F	-	-	29	-	-	.	.
CN1N=C2c3ccccc3CCCC2C1c1ccc(F)cc1 (stereo not drawn)	-	-	-	-	-	.	.
Cc1cccc(N/C=C(\[N+](=O)[O-])S(=O)(=O)c2ccccc2)c1C	-	-	-	50	-	.	.
CCn1c(SCC(=O)c2ccc(O)c(O)c2)nnc1-c1ccccc1OC	-	-	42.0	-	-	-	-
Cc1ccc2c(c1)-c1c(ssc1=S)C(C)(C)N2C(=O)c1ccco1	-	-	40	-	-	-	-
Cc1ccc(S(=O)(=O)Nn2c(O)c(C=C3N=c4ccccc4=N3)sc2=S)cc1	-	-	-	-	25	.	.
Cc1cc(=O)c2c(O)c(O)ccc2o1	-	-	-	-	22.6	.	.
O=Cc1ccc(-c2ccc(C(=O)O)cc2)o1	-	-	-	-	-	.	.
C=CC[C@@H](CC(=O)OC(C)(C)C)C(=O)OC[C@H]1CCCN1C(=O)[C@@H](CC=C)CC(=O)NCCO	-	-	.	-	-	.	.
O=C1CCC(=O)N1CC(=O)N1CCCc2ccccc21	-	-	-	-	-	.	.
Cc1ccc(-c2cc(-c3nnc(SCC(=O)NC4CCCCC4)n3N)[nH]n2)cc1	-	.	.	-	-	.	.
COc1ccc2c(c1)c(=O)oc1cc(OCC(=O)NC3CCCCC3)ccc12	-	-	-	25	-	.	.
CN1C2C=C3C(C#N)=C(N)C(C#N)(C#N)[C@H](c4c(F)cccc4F)[C@H]3C1CC2 (stereo partly drawn)	-	-	-	-	-	.	.
CSc1nnc(CNS(=O)(=O)c2ccc(Cl)cc2)n1C	-	-	-	26.3	-	.	.
Cc1cc(C)nc(SCNC(=O)c2ccc(F)cc2)n1	-	-	50.0	-	25.5	-	-
COc1ccc(S(=O)(=O)N2CCOCC2)cc1NC(=O)CN(C)Cc1c(F)cccc1Cl	-	-	-	24	-	.	.
CCc1ccccc1N1CC23C=CC(O2)C(C(=O)OCC(C)C)C3C1=O (stereo not drawn)	-	-	-	-	-	.	.
CCOC(=O)[C@@]12CN(C(=O)OC(C)(C)C)CC=C1N(Cc1ccc(OC)cc1)C(=O)[C@H]2CC(=O)N1CCC(c2ccccc2)CC1	-	.	.	-	-	.	.
CCOC(=O)[C@@]12CCCC=C1N(CCc1ccc(Cl)cc1)C(=O)[C@H]2CC(=O)NCc1ccc(C)o1	-	.	.	-	-	.	.
O=C(NC1CCc2ccccc21)c1cc(-c2ccc(Cl)cc2)nc2ccccc12 (stereo not drawn)	-	.	.	-	-	.	.
COC(=O)CN(n1cnnc1)S(=O)(=O)c1ccccc1	-	-	78	-	-	85	-
SMILES	MBD2 DNA inh	PfG6PD inh	PfM18AAP inh-1	UHRF1 MBD2 ctr	PRMT1 inh	PfM18AAP inh-2	CTSL1 confirm
CCn1c(SCC(=O)c2ccc(O)c(O)c2)nnc1-c1ccccc1	-	-	41.3	-	-	-	-
O=C1c2ccccc2C(=O)N1/N=C/c1ccc(O)c(O)c1O	.	98.4	65.5	.	.	39.5	-
COc1cc(/C=C/C(=O)N2CCC=CC2=O)cc(OC)c1OC	-	-	.	-	-	.	.
COc1ccc(C(=O)OCCN(C)C2CN(Cc3cn(Cc4ccccc4Cl)nn3)S(=O)(=O)C2)cc1OC (stereo not drawn)	-	.	.	-	-	.	.
Cc1ccc(C)c(C(=O)n2cnnc2N)c1	-	-	35	-	-	51	-
CCCCc1nc(SCC(=O)Nc2nnc(CCCC)s2)n[nH]1	-	-	-	-	-	.	.
COc1cc(OC)c2c(c1O)OC(c1ccccc1)CC2=O (stereo not drawn)	-	-	48.9	-	-	-	-
Clc1ccc2nc(-c3cccc(Br)c3)c(Cc3ccccc3)n2c1	-	.	.	21	-	.	.
COc1ccc(-c2ccc(SCC(=O)Nc3nccs3)nn2)cc1OC	-	-	-	21	-	.	.
COc1ccc(C(CCOC(=O)Oc2ccccc2)c2cc(OC)cc(OC)c2)cc1 (stereo not drawn)	-	.	.	-	-	.	.
Cc1ccc(C(c2sc3ncnn3c2O)N2CCC(C)CC2)cc1 (stereo not drawn)	-	-	56	-	-	-	-
C=CCc1c(C)nc(-c2ccccc2)nc1N/N=C(\C)c1ccccc1	-	-	37	-	-	-	-
COc1ccccc1/C=C1\SC(=S)N(Nc2nc(C)cc(C)n2)C1=O	-	-	-	-	-	.	.
C[C@@H]1CN([C@@H](C)CO)C(=O)c2cccc(NC(=O)Nc3cccc4ccccc34)c2O[C@H]1CN(C)S(=O)(=O)c1ccc2c(c1)OCCO2	-	.	.	-	-	.	.
O=C(CSc1nc(-c2ccccc2)ns1)NCC1CCCO1 (stereo not drawn)	-	-	34.7	-	-	-	-
COc1cccc(CC(=O)OCC(=O)NC2(C#N)CCCC2)c1	-	-	.	-	-	.	.
O=C(NNc1cccc([N+](=O)[O-])c1)/C(=C\c1cccnc1)NC(=O)c1ccccc1	-	-	46	-	-	-	-
Cc1noc(C(C)C)c1C(=O)Nc1ccc(-c2nnc3n2CCCCC3)cc1	-	-	.	-	-	.	.
COCc1[nH]nc2c1C(c1ccc(F)cc1)N(c1ccc(OC)cc1)C2=O (stereo not drawn)	-	.	.	-	-	.	.
Oc1ccc(-c2csc(Nc3ncccn3)n2)cc1O	-	-	65	-	-	53	-
CC(=O)N1CCN(S(=O)(=O)c2ccc(C)cc2)C1c1ccc(N(C)C)cc1 (stereo not drawn)	-	-	36.0	-	-	-	-
CCOC(=O)c1c(-c2cccs2)csc1N	-	-	36	-	-	-	-
Cc1ccc(CNCc2cccnc2)s1	-	-	-	26.2	-	.	.
Cc1ccc2nc(-c3ccc(O)c(O)c3)cn2c1	-	-	70	-	-	55	-

Assay outcomes as filed in PubChem.
